The results in this text go back to PubChem BioAssay (Tox21).

Results filed as inconclusive are left out. The source made the active and inactive calls. Unless noted, calls follow the shape of the dose curve; as a rule, active = well fitted curve in the direction sought with a large enough effect in the repeat runs; inconclusive = weak or mixed curves; inactive = no such curve, though single readings can be large; an effect the other way counts as inactive or inconclusive.

Experiment [1] can be described thus: qHTS assay to identify aromatase inhibitors - cell viability counter screen (AID 743084;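 also: cells stimulated with testosterone during compound exposure; nearly all actives have a fitted effect of over 55% in size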). (In general: Quantitative high-throughput screening tests each substance at several concentrations.)
Experiment [2] addresses Aryl hydrocarbon receptor (Homo sapiens) (UniProt P35869). Kind of experiment: qHTS assay to identify small molecule that activate the aryl hydrocarbon receptor (AhR) signaling pathway (AID 743085). Also: nearly all actives have a fitted effect of over 15% in size. Also: potency is read from the fitted curve at half-maximal effect.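 As to activation: HG2L7.5c1 human HepG2 liver cells with stably integrated DRE-driven firefly reporter; series mostly up to about 70 µM.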 The method, boiled down:
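Steps: seed HepG2-AhR-luc cells; allow 5 h at 37C; pin-transfer test compound or vehicle; incubate 24 h at 37C; add viability dye (30 min, 37C) and read fluorescence; add luciferase substrate (30 min, RT) and read luminescence.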

The nature of experiment [3]: qHTS assay to identify small molecule that activate the aryl hydrocarbon receptor (AhR) signaling pathway - cell viability counter screen (AID 743086).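 Also: HepG2 liver cells carrying the AhR DRE luciferase reporter; series mostly up to about 70 µM; nearly all actives have a fitted effect of over 45% in size.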 The method, boiled down:
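HepG2-AhR-luc (HG2L7.5c1) cells, 4000/well, were preincubated 5 h at 37C, exposed to compound in qHTS format for 24 hr at 37C, then given CellTiter-Fluor for 30 min; viability was read as fluorescence in the reporter wells.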

Experiment [4] deals with Peroxisome proliferator-activated receptor gamma (Homo sapiens) (UniProt P37231). Kind of experiment: qHTS assay to identify small molecule agonists of the peroxisome proliferator-activated receptor gamma (PPARg) signaling pathway (AID 743094; active = well fitted activation curve with a large enough effect in the signal ratio in the repeat runs, not every such curve was filed as active; the % refers to the signal ratio). The method, boiled down:
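Agonism was assessed in a beta-lactamase reporter system, HEK293H cells with a stably integrated UAS-bla construct under PPARg control; the 17 h treatment at 37C preceded a 1 h room-temperature FRET substrate read.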

Experiment [5] can be described thus: qHTS assay to identify small molecule antagonists of the peroxisome proliferator-activated receptor gamma (PPARg) signaling pathway - cell viability counter screen (AID 743194). Also: nearly all actives have a fitted effect of over 55% in size. In outline:
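PPARg-UAS-bla HEK293H cells were plated, rested 5 h at 37 C, then treated with compounds plus rosiglitazone (50 nM final) for 17 h at 37 C; viability was then read by CellTiter-Glo luminescence after 30 min at room temperature.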

A short description of experiment [6]: qHTS assay for small molecule agonists of the antioxidant response element (ARE) signaling pathway - cell viability counter screen (AID 743203; calls by dose curve; also: nearly all actives have a fitted effect of over 55% in size). In outline: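 ATP content via CellTiter-Glo luminescence served as the viability measure. Cells: ARE-bla HepG2, 2,000 per well. Exposure: 16 hrs, 37C/5% CO2.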
Experiment [7] in a line: qHTS assay for small molecule activators of the heat shock response signaling pathway - cell viability counter screen (AID 743209). Also: nearly all actives have a fitted effect of over 50% in size. Also: potency is read from the fitted curve at half-maximal effect. In outline: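 Compounds dissolved in DMSO were added to overnight-plated HSE-bla HeLa cells and left 5 h at 37 C. Cell viability was quantified by luminescence using CellTiter-Glo.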
Experiment [8] is described as follows: qHTS assay to identify small molecule agonists of the peroxisome proliferator-activated receptor delta (PPARd) signaling pathway - cell viability counter screen (AID 743211). Also: nearly all actives have a fitted effect of over 55% in size. The method, boiled down: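 Viability of GeneBLAzer PPARd UAS-bla HEK293H cells was assessed after 17 h compound incubation at 37C, using CellTiter-Glo reagent added after the reporter read and luminescence recorded 30 min later.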

The target in experiment [9] is Bile acid receptor (Homo sapiens) (UniProt Q96RI1). Kind of experiment: qHTS assay to identify small molecule antagonists of the farnesoid-X-receptor (FXR) signaling pathway (AID 743217; active = well fitted inhibition curve with a large enough effect in the signal ratio in the repeat runs, not every such curve was filed as active; the % refers to the signal ratio; also: potency is read from the fitted curve at half-maximal effect). In outline: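 Test compounds are pin-transferred onto FXR-bla HEK 293T cells, then chenodeoxycholic acid is added at 50 uM final. After 16 h at 37 °C, LiveBLAzer B/G substrate is applied for 2 h at room temperature and fluorescence read.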

A short description of experiment [10]: qHTS assay to identify small molecule agonists of the farnesoid-X-receptor (FXR) signaling pathway - cell viability counter screen (AID 743218). Also: nearly all actives have a fitted effect of over 45% in size. In outline:
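Quantitative HTS counter screen measuring ATP-based viability via CellTiter-Glo luminescence in HEK 293T cells carrying a UAS-driven beta-lactamase reporter, after 16 h compound exposure at 37 C.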

For experiment [11], the target named is Bile acid receptor (Homo sapiens) (UniProt Q96RI1). Nature of the experiment: qHTS assay to identify small molecule agonists of the farnesoid-X-receptor (FXR) signaling pathway (AID 743220; active = well fitted activation curve with a large enough effect in the signal ratio in the repeat runs, not every such curve was filed as active; the % refers to the signal ratio). The method, boiled down:
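FXR-UAS-bla HEK 293T cells carrying a UAS-driven beta-lactamase reporter were plated for 5 h at 37C/5% CO2, then exposed to DMSO-dissolved Tox21 10K compounds for 16 h at 37C. A LiveBLAzer B/G FRET substrate was loaded for 2 h at room temperature before fluorescence reading.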

Experiment [12] is described as follows: qHTS assay to identify small molecule antagonists of the farnesoid-X-receptor (FXR) signaling pathway - cell viability counter screen (AID 743221; active = well fitted cell-killing curve with a large enough effect in the repeat runs, not every such curve was filed as active; also: nearly all actives have a fitted effect of over 50% in size). The method, boiled down:
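Quantitative HTS of the Tox21 10K library run in parallel with the beta-lactamase reporter read. HEK 293T cells carrying a UAS-driven bla reporter got compound and 50 uM CDCA (final) for 16 h; ATP-based luminescence followed.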

The target of experiment [13] is Vitamin D3 receptor (Homo sapiens) (UniProt P11473). Nature of the experiment: qHTS assay to identify small molecule agonists of the vitamin D receptor (VDR) signaling pathway (AID 743222; calls by dose curve). The method, boiled down:
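Tox21 cell reporter format: VDR-bla line, 16 h compound exposure in 5% CO2 at 37C, then fluorescence intensity after 2 h with LiveBLAzer B/G FRET substrate.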

Experiment [14] has the same target. Nature of the experiment: qHTS assay to identify small molecule antagonists of the vitamin D receptor (VDR) signaling pathway (AID 743223; active = well fitted inhibition curve with a large enough effect in the signal ratio in the repeat runs, not every such curve was filed as active; the % refers to the signal ratio). The method, boiled down: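 Fluorescence from LiveBLAzer B/G FRET substrate, read after 2 h at room temperature, reflects beta-lactamase reporter activity in VDR-bla cells treated 16 h at 37C with compounds and agonist 1alpha,25-dihydroxyvitamin D3 (3 nM final).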

Experiment [15] in a line: qHTS assay for small molecule agonists of the antioxidant response element (ARE) signaling pathway (AID 743202; active = well fitted activation curve with a large enough effect in the signal ratio in the repeat runs, not every such curve was filed as active; the % refers to the signal ratio; also: potency is read from the fitted curve at half-maximal effect). The method, boiled down:
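Following a 16 h, 37 C exposure of reporter HepG2 cells (ARE-driven beta-lactamase, 2,000 cells/well) to compounds, FRET substrate was applied for 2 h at room temperature and fluorescence intensity recorded.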

Experiment [16] has as its target Peroxisome proliferator-activated receptor delta (Homo sapiens) (UniProt Q03181). Nature of the experiment: qHTS assay to identify small molecule agonists of the peroxisome proliferator-activated receptor delta (PPARd) signaling pathway (AID 743212; calls by dose curve). In outline:
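Beta-lactamase reporter read by fluorescence (LiveBLAzer B/G FRET, 2 h, room temperature). Test agents, in DMSO, incubated at 37 C with PPARd-bla HEK293H cells.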

Experiment [17] has the same target. Kind of experiment: qHTS assay to identify small molecule antagonists of the peroxisome proliferator-activated receptor delta (PPARd) signaling pathway (AID 743215; active = well fitted inhibition curve with a large enough effect in the signal ratio in the repeat runs, not every such curve was filed as active; the % refers to the signal ratio;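 also: cells stimulated with agonist L165041 at 300 nM final during compound exposure; series mostly up to about 62 µM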). In outline: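 Here, a reporter line (HEK293H, beta-lactamase under a UAS) measures PPARd signaling. Compounds are tested against agonist L165041 at 300 nM final concentration over 17 h at 37 C, with fluorescence read after substrate.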

The nature of experiment [18]: qHTS assay for small molecule activators of the heat shock response signaling pathway (AID 743210; active = well fitted activation curve with a large enough effect in the signal ratio in the repeat runs, with a control signal flat, not every such curve was filed as active; the % refers to the signal ratio; also: series mostly up to about 63 µM). The method, boiled down:
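Heat shock element–beta-lactamase HeLa reporter cells; qHTS with compounds for 5 h at 37 C; detection by FRET substrate fluorescence after 2.5 h at RT.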

A short description of experiment [19]: qHTS assay to identify small molecule antagonists of the peroxisome proliferator-activated receptor delta (PPARd) signaling pathway - cell viability counter screen (AID 743213). Also: nearly all actives have a fitted effect of over 50% in size. In outline:
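PPARd-bla HEK293H cells (3000/well) got compound plus 300 nM L165041 agonist for 17 h at 37 C. Viability in the same wells came from CellTiter-Glo luminescence after 30 min at room temperature.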

Sequence of Aryl hydrocarbon receptor (Homo sapiens) (P35869 whole entry, looked up): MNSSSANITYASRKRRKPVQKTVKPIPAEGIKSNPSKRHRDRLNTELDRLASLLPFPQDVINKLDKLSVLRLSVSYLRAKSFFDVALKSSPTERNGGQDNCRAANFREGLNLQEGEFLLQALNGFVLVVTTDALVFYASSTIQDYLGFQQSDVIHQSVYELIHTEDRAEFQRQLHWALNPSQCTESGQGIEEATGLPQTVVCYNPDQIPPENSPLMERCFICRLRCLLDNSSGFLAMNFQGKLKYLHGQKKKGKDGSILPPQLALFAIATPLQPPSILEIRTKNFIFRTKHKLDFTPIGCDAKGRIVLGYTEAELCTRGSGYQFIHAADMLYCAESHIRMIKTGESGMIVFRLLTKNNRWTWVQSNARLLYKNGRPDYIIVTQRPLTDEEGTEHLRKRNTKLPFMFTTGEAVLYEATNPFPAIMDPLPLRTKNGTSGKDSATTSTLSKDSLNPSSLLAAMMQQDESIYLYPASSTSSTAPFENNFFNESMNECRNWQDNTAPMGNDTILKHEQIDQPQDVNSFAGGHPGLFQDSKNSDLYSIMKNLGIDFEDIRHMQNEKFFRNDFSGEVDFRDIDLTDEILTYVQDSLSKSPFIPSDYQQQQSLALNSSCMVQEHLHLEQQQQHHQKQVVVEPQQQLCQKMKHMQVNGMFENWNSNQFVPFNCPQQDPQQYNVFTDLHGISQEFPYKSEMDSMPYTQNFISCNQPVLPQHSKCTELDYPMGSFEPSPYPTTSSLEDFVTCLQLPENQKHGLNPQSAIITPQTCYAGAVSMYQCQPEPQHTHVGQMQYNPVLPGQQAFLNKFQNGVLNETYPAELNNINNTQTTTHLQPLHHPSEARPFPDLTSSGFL
Sequence of Peroxisome proliferator-activated receptor gamma (Homo sapiens) (P37231 whole entry, looked up): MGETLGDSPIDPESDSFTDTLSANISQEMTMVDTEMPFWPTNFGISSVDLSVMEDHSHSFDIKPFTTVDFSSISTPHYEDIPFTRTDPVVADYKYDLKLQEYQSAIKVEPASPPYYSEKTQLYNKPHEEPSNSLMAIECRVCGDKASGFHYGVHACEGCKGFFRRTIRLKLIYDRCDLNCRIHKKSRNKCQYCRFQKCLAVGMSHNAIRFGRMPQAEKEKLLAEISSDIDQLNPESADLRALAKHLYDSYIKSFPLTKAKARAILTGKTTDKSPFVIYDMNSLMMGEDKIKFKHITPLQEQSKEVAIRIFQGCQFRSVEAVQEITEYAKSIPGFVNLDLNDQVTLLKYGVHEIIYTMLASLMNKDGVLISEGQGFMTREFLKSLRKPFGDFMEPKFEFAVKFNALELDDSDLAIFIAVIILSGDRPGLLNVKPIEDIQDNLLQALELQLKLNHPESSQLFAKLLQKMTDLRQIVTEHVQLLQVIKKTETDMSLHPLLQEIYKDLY
Sequence of Vitamin D3 receptor (Homo sapiens) (P11473 whole entry, looked up): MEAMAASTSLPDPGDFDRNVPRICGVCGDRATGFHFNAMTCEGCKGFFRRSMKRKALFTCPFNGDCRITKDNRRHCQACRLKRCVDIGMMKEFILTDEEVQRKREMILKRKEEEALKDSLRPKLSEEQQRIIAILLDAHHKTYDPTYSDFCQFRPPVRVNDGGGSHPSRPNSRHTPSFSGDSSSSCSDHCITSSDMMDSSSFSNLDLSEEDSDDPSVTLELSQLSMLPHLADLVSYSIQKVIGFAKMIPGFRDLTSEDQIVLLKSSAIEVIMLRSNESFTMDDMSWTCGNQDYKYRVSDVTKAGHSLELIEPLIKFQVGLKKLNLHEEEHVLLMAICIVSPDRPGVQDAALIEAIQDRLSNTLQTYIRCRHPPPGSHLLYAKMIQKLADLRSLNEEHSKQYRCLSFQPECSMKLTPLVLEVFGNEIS
Sequence of Bile acid receptor (Homo sapiens) (Q96RI1 whole entry, looked up): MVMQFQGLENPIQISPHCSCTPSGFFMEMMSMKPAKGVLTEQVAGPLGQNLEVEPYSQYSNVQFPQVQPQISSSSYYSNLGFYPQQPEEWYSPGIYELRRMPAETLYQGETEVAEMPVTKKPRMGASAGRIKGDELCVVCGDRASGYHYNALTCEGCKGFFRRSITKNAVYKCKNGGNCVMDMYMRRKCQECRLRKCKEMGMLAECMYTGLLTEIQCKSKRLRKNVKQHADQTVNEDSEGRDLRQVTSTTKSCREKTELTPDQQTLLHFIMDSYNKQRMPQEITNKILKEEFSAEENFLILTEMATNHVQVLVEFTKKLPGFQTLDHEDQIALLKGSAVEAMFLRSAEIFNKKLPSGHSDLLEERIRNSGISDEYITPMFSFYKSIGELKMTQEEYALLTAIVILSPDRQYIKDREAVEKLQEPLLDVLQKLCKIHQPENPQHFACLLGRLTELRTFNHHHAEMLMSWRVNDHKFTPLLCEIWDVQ
Sequence of Peroxisome proliferator-activated receptor delta (Homo sapiens) (Q03181 whole entry, looked up): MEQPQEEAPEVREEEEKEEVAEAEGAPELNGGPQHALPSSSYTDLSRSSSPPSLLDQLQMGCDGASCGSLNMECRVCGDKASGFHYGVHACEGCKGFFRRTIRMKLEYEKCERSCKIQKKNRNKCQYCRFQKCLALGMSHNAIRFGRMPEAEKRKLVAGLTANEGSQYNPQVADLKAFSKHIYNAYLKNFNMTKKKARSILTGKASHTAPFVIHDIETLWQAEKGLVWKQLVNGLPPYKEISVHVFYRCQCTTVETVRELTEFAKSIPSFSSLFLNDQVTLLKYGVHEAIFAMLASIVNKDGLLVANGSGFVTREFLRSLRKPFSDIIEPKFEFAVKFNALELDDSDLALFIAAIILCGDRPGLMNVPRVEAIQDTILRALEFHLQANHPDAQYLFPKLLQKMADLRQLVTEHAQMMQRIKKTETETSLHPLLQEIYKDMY

As for `Nc1nc(-c2ccccc2)cs1`, the Potency entry in [1], in experiment [3], in experiment [4], in [5], in experiment [6] and in experiment [7] was “inactive” throughout. Besides, the Potency result in [8], in [9], in experiment [10], in experiment [11], in experiment [12] and in [13] was “inactive” each time. Moreover, in experiment [14], the Potency result was “inactive”. In [2], the Potency was 24.3 µM (active).
On to `C[C@H]1NCc2cc(-c3ccc4c(=O)c(C(=O)O)cn(C5CC5)c4c3OC(F)F)ccc21`, for which the Potency entry in [1], in experiment [2], in experiment [3], in experiment [4], in experiment [5] and in experiment [15] was “inactive” in each case. Besides, the Potency entry in [6], in [16], in experiment [17], in experiment [10], in [12] and in [13] was “inactive” in each case. For the same molecule, the Potency result in experiment [14] is “inactive”.
`CN1CCN2c3ccccc3Cc3ccccc3C2C1` (stereo not given): the Potency result in experiment [1], in experiment [2], in experiment [3], in [4], in experiment [5] and in experiment [6] was “inactive” each time. In addition, the Potency entry in experiment [7], in experiment [18], in experiment [10], in experiment [13] and in [14] was “inactive” each time.
Consider `OC1CCC(C2CCCCC2)CC1` (stereo not given), for which the Potency entry in [1], in [2], in [3], in experiment [4], in experiment [5] and in [6] was “inactive” in each case. Moreover, the Potency entry in experiment [7], in [16], in [17], in experiment [10], in experiment [11] and in [12] was “inactive” in each case. The Potency entry in experiment [13] and in experiment [14] was “inactive” in each case.
For `CCC(=O)OC(=O)CC`, the Potency entry in experiment [1], in [2], in experiment [3], in experiment [4], in experiment [5] and in experiment [6] was “inactive” throughout. Also, the Potency result in [18], in experiment [8], in experiment [16], in [17], in experiment [9] and in experiment [11] was “inactive” in each case. Moreover, the Potency result in experiment [12] is “inactive”.
For `CCCCCCCCCCC[C@@H](C[C@@H]1OC(=O)[C@H]1CCCCCC)OC(=O)[C@H](CC(C)C)NC=O`, the Potency entry in [1], in experiment [2], in experiment [3], in [4], in experiment [5] and in experiment [6] was “inactive” throughout. In addition, the Potency result in [7], in [16], in [19], in experiment [17], in [10] and in [14] was “inactive” each time.
In the case of `C=Cc1cccc(C)c1`, the Potency result in experiment [1], in [2], in [3], in [4], in experiment [5] and in [6] was “inactive” each time. Moreover, the Potency result in [7], in experiment [18], in experiment [16], in experiment [19], in [17] and in experiment [10] was “inactive” each time. Besides, the Potency result in experiment [12], in [13] and in experiment [14] was “inactive” each time.
For the molecule `CC(C(=O)O)c1ccc2c(c1)[nH]c1ccc(Cl)cc12` (stereo not given), the Potency entry in experiment [1], in experiment [2], in experiment [3], in experiment [4], in experiment [5] and in experiment [6] was “inactive” each time. Besides, the Potency result in experiment [7], in experiment [10], in experiment [11], in experiment [12] and in experiment [14] was “inactive” in each case.
On to `CCCCCCCCCCOC(=O)c1ccccc1C(=O)OCCCCCCCC`, for which the Potency entry in experiment [1], in experiment [2], in experiment [3], in experiment [4], in [5] and in [6] was “inactive” each time. Also, the Potency result in experiment [7], in experiment [8], in [16], in experiment [19], in experiment [10] and in [12] was “inactive” each time.
As to `CCC(CC)C(C)CCOC(C)=O` (stereo not given), the Potency entry in experiment [1], in experiment [2], in experiment [3], in experiment [4], in experiment [15] and in [6] was “inactive” in each case. In addition, the Potency result in experiment [7], in experiment [18], in experiment [8], in experiment [16], in experiment [19] and in [17] was “inactive” in each case. The Potency entry in experiment [12], in experiment [13] and in experiment [14] was “inactive” in each case.
Regarding `Cc1cccc2cccnc12`, the Potency result in experiment [1], in experiment [2], in experiment [3], in [4], in experiment [5] and in [15] was “inactive” each time. For the same molecule, the Potency result in experiment [6], in experiment [18], in experiment [8], in [16], in experiment [19] and in experiment [17] was “inactive” throughout. For the same molecule, the Potency entry in [10], in [12], in [13] and in [14] was “inactive” throughout.
In the case of `Cc1cc(C(C)(C)C)c(O)c(C)c1Cn1c(=O)n(Cc2c(C)cc(C(C)(C)C)c(O)c2C)c(=O)n(Cc2c(C)cc(C(C)(C)C)c(O)c2C)c1=O`, the Potency result in [1], in experiment [2], in experiment [3], in [4], in [15] and in experiment [6] was “inactive” in each case. Besides, the Potency entry in experiment [7], in experiment [16], in experiment [19], in [17], in [11] and in experiment [12] was “inactive” in each case. Further, the Potency result in experiment [14] was “inactive”. Further, the Potency in [9] was 19.5 µM (active).
`CCCCC/C=C\C/C=C\CCCCCCCC(=O)O`: the Potency result in experiment [1], in experiment [2], in [3], in experiment [4], in experiment [6] and in experiment [8] was “inactive” in each case. For the same molecule, the Potency entry in [16], in [19], in experiment [17], in experiment [9], in [11] and in experiment [12] was “inactive” each time. For the same molecule, the Potency entry in experiment [13] is “inactive”. The Potency was 61.1 µM (active) in experiment [15] and 42.9 µM (active) in experiment [7].
